Source: ChEMBL document CHEMBL1961873, “Compounds: GSK PKIS; Assays: Nanosyn kinase panel” (2012)

Assays:
[1] = target: T1, Ephrin type-B receptor 2 (Homo sapiens) (UniProt P29323); conditions: at 1 µM
T1 sequence (whole entry): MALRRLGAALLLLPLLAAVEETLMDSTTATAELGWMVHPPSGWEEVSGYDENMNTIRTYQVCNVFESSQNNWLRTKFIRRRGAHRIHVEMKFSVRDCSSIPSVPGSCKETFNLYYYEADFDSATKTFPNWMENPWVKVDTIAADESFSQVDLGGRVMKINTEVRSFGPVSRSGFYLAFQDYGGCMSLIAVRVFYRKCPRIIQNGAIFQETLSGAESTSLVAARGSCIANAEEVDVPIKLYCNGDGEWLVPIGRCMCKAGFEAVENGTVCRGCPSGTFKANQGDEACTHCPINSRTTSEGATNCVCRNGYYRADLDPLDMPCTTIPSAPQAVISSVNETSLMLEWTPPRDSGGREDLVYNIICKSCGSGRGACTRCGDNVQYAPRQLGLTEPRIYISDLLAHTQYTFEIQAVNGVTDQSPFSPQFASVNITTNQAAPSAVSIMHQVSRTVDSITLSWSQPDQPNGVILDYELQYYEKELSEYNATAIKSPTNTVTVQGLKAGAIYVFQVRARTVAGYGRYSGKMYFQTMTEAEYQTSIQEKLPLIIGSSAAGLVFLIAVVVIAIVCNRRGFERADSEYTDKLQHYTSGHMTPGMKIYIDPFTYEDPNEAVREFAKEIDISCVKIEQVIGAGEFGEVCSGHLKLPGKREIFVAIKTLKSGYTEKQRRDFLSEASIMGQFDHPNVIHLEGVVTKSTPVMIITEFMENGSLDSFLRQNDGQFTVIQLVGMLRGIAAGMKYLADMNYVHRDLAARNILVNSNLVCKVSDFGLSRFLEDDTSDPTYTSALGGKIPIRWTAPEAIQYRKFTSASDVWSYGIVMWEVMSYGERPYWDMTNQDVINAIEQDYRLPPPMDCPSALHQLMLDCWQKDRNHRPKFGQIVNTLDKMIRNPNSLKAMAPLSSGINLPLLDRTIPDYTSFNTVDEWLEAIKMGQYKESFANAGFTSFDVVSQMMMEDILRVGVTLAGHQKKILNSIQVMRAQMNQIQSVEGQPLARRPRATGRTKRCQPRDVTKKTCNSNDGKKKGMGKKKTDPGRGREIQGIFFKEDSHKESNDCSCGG

[2] = target: T2, Ephrin type-B receptor 3 (Homo sapiens) (UniProt P54753); conditions: at 0.1 µM
T2 sequence (whole entry): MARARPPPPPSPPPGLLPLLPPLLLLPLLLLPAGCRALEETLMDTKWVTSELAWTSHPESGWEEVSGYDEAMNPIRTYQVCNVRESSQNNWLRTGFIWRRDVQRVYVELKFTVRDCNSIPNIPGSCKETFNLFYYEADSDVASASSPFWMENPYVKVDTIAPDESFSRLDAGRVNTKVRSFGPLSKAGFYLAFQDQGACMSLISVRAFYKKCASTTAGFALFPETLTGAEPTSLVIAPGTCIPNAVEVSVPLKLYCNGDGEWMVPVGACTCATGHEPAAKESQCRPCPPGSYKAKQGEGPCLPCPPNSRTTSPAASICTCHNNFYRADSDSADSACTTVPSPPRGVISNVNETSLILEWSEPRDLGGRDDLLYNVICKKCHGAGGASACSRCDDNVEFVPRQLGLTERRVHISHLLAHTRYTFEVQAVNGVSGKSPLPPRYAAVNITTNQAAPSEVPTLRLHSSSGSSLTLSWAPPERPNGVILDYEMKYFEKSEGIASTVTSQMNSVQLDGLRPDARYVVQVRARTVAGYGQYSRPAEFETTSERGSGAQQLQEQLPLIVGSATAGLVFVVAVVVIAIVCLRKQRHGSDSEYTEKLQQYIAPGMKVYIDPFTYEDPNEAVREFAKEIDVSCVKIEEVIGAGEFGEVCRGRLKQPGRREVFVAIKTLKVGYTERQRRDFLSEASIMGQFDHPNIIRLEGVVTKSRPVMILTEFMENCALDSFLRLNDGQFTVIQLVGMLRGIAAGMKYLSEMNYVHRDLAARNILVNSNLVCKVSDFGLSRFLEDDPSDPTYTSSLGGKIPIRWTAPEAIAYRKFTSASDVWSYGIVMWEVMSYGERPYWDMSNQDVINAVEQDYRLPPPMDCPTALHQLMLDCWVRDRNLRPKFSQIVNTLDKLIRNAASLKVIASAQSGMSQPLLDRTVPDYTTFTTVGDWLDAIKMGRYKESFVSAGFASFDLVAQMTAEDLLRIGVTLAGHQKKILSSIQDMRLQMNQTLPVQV

[3] = target: T2, Ephrin type-B receptor 3 (Homo sapiens); conditions: at 1 µM
[4] = target: T3, Ephrin type-B receptor 4 (Homo sapiens) (UniProt P54760); conditions: at 0.1 µM
T3 sequence (whole entry): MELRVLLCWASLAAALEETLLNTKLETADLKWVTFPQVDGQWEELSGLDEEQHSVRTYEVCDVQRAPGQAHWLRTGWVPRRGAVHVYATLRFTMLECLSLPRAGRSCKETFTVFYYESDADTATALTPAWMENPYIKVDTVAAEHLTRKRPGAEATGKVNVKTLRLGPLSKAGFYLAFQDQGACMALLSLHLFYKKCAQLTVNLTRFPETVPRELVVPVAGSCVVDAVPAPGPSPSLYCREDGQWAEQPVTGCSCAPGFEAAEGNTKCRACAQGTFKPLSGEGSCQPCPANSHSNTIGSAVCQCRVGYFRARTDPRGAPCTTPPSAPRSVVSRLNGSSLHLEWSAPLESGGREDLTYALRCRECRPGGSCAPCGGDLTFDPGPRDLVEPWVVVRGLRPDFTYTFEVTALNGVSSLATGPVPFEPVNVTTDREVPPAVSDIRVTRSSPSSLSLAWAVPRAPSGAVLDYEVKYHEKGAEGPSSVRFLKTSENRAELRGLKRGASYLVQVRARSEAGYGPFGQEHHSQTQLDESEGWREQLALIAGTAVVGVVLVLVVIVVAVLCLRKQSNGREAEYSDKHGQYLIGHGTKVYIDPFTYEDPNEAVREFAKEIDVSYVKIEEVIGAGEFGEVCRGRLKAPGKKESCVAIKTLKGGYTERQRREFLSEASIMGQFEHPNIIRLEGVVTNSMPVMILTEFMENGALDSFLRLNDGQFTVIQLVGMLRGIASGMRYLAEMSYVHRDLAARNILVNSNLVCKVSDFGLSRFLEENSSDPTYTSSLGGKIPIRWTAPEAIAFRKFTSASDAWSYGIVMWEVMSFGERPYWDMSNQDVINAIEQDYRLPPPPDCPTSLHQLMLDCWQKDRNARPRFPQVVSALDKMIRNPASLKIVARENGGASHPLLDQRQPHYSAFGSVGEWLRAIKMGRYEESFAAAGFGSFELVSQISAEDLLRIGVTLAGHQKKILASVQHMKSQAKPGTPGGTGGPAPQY

[5] = target: T3, Ephrin type-B receptor 4 (Homo sapiens); conditions: at 1 µM
[6] = target: Receptor tyrosine-protein kinase erbB-2 (Homo sapiens) (UniProt P04626); conditions: at 0.1 µM
[7] = target: Receptor tyrosine-protein kinase erbB-2 (Homo sapiens) (UniProt P04626); conditions: at 1 µM
[8] = target: Receptor tyrosine-protein kinase erbB-4 (Homo sapiens) (UniProt Q15303); conditions: at 0.1 µM
Chain of Receptor tyrosine-protein kinase erbB-4 (Homo sapiens) (Q15303 whole entry): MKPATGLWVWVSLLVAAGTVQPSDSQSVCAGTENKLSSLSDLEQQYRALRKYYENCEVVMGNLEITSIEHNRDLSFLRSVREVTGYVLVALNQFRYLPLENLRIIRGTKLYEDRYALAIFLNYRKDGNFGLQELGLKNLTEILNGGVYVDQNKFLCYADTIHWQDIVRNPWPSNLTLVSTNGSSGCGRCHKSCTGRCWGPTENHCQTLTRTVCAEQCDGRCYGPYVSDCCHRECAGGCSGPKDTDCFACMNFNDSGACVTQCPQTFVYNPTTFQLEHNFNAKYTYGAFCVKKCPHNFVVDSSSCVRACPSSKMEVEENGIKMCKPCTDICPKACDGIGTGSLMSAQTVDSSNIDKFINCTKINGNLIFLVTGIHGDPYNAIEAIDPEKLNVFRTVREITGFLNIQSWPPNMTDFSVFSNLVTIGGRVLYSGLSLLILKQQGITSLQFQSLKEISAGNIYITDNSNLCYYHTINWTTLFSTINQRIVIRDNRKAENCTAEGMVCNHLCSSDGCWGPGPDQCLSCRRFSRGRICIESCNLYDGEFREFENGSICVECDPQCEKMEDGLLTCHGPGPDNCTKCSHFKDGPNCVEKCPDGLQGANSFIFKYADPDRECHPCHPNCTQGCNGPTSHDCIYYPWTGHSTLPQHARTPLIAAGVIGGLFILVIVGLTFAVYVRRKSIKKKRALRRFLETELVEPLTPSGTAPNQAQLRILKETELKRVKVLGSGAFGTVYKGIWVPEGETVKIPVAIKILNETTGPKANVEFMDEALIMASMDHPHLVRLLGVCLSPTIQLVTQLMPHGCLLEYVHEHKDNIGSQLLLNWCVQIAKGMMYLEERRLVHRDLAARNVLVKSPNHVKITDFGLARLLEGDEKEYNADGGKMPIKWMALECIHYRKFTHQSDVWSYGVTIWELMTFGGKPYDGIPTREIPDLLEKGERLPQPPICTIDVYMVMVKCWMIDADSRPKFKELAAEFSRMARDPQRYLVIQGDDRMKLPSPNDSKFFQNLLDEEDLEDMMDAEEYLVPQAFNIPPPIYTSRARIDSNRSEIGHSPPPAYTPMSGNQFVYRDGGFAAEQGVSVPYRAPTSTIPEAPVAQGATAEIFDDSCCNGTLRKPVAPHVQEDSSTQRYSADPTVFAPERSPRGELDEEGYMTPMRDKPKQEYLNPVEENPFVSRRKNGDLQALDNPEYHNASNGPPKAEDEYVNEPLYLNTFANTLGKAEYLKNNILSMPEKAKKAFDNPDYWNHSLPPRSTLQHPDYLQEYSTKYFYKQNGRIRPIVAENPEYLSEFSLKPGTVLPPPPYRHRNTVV

[9] = target: Receptor tyrosine-protein kinase erbB-4 (Homo sapiens) (UniProt Q15303); conditions: at 1 µM
[10] = target: Tyrosine-protein kinase Fer (Homo sapiens) (UniProt P16591); conditions: at 0.1 µM
Chain of Tyrosine-protein kinase Fer (Homo sapiens) (P16591 whole entry, looked up): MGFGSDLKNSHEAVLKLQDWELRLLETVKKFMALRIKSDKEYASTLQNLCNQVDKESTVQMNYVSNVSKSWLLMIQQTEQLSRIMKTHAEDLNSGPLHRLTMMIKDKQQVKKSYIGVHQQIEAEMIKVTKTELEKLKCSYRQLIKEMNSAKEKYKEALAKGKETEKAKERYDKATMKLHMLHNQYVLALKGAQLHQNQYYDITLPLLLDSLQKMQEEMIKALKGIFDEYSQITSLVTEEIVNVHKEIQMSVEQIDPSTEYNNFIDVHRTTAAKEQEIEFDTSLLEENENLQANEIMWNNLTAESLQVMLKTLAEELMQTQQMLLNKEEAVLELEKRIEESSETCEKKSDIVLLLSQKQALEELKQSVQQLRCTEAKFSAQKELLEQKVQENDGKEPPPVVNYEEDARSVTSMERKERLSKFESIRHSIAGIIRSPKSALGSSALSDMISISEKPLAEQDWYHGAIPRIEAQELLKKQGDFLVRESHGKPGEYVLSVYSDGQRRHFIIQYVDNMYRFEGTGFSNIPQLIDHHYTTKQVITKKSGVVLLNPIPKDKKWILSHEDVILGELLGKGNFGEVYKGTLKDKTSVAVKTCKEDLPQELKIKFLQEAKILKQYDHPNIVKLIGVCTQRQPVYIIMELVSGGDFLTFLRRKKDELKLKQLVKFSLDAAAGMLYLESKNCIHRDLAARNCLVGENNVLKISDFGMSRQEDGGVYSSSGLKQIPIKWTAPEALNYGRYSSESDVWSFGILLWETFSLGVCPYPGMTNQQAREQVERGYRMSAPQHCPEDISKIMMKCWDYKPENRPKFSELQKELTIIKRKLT

[11] = target: Tyrosine-protein kinase Fer (Homo sapiens) (UniProt P16591); conditions: at 1 µM
[12] = target: Tyrosine-protein kinase Fes/Fps (Homo sapiens) (UniProt P07332); conditions: at 0.1 µM
[13] = target: Tyrosine-protein kinase Fes/Fps (Homo sapiens) (UniProt P07332); conditions: at 1 µM
[14] = target: Fibroblast growth factor receptor 1 (Homo sapiens) (UniProt P11362); conditions: at 0.1 µM
Chain of Fibroblast growth factor receptor 1 (Homo sapiens) (P11362 22-822 limits assumed): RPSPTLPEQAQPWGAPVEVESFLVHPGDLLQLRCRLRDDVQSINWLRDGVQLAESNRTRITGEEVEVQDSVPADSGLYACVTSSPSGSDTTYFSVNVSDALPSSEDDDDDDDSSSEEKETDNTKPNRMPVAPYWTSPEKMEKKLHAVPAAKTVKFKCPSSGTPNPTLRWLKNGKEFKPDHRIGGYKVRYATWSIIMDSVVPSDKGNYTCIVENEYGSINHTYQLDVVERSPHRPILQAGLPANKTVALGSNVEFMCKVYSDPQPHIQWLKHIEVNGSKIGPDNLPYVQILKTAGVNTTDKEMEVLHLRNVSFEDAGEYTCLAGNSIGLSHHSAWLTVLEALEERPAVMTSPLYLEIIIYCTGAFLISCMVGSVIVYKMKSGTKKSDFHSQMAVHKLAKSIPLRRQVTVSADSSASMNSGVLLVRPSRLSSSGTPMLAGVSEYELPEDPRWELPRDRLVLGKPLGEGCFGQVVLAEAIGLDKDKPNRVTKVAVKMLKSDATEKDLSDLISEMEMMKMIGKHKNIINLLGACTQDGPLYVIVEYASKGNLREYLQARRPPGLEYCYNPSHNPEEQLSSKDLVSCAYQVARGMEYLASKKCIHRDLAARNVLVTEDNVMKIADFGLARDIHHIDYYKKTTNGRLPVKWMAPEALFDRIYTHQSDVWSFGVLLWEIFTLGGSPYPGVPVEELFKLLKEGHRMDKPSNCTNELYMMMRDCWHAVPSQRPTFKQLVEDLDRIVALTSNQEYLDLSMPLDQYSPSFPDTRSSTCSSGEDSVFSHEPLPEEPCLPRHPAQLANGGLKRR

[15] = target: Fibroblast growth factor receptor 1 (Homo sapiens) (UniProt P11362); conditions: at 1 µM
[16] = target: Fibroblast growth factor receptor 2 (Homo sapiens) (UniProt P21802); conditions: at 0.1 µM
Chain of Fibroblast growth factor receptor 2 (Homo sapiens) (P21802 22-821 limits assumed): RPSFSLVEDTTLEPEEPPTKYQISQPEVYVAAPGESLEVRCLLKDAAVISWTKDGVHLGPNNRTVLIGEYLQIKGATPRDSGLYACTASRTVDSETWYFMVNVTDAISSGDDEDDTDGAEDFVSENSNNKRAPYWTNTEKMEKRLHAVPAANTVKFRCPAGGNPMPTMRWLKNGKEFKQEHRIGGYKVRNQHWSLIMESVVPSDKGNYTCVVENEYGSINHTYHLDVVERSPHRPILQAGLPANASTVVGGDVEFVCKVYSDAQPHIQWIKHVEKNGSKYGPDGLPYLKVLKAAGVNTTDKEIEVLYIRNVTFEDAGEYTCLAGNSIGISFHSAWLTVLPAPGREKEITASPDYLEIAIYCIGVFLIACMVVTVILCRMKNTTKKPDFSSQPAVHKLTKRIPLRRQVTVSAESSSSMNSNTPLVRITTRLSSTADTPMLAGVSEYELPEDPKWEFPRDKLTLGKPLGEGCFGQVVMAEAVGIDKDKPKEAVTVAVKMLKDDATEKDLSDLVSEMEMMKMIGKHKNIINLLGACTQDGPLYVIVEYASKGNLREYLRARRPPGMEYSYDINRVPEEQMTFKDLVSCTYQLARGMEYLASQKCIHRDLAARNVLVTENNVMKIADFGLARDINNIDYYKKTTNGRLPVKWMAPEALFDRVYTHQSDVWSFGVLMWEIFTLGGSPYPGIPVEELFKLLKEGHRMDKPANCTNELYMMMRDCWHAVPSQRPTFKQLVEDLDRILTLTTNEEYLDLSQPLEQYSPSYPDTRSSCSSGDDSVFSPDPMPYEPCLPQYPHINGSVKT

[17] = target: Fibroblast growth factor receptor 2 (Homo sapiens) (UniProt P21802); conditions: at 1 µM
[18] = target: Fibroblast growth factor receptor 3 (Homo sapiens) (UniProt P22607); conditions: at 0.1 µM
Chain of Fibroblast growth factor receptor 3 (Homo sapiens) (P22607 23-806 limits assumed): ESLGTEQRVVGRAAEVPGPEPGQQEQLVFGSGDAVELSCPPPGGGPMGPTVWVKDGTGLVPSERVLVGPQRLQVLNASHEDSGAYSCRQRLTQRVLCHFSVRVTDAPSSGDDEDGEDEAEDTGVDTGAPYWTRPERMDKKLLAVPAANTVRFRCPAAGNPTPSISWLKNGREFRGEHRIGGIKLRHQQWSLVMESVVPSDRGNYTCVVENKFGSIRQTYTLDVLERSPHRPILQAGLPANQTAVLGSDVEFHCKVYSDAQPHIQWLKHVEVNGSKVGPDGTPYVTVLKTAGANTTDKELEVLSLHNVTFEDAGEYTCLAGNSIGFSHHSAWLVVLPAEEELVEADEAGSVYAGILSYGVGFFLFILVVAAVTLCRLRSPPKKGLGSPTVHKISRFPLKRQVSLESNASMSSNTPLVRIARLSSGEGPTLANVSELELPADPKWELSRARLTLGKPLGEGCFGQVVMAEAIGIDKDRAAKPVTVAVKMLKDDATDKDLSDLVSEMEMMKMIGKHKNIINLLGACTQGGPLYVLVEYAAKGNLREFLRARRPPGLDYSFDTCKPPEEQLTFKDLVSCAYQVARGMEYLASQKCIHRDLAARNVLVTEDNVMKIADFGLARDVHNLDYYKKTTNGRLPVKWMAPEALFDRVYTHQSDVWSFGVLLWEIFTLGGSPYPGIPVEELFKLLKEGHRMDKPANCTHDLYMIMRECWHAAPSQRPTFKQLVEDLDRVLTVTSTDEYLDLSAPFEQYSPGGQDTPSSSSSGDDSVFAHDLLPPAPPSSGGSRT

[19] = target: Fibroblast growth factor receptor 3 (Homo sapiens) (UniProt P22607); conditions: at 1 µM
[20] = target: Fibroblast growth factor receptor 4 (Homo sapiens) (UniProt P22455); conditions: at 0.1 µM;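 note: values are mean percent inhibition of FGFR4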

SMILES	inhibition [1]	inhibition [2]	inhibition [3]	inhibition [4]	inhibition [5]	inhibition [6]	inhibition [7]	inhibition [8]	inhibition [9]	inhibition [10]	inhibition [11]	inhibition [12]	inhibition [13]	inhibition [14]	inhibition [15]	inhibition [16]	inhibition [17]	inhibition [18]	inhibition [19]	inhibition [20]
c1ccc(-c2n[nH]cc2-c2ccnc(-c3ccc(OCCN4CCOCC4)cc3)c2)nc1	5.59%	-5.09%	-7.2%	-1.67%	0.63%	-3.69%	-4.37%	3.65%	2.65%	7.06%	5.42%	0.55%	0.54%	3.52%	5.55%	4.12%	7.12%	3.61%	5.31%	4.68%
COc1ccc(-c2ccc3c(NC(=O)C4CC4)n[nH]c3n2)cc1	5.25%	3.22%	2.79%	1.54%	-0.15%	2.9%	3.27%	4.2%	3.94%	2%	3.63%	0.69%	0.62%	-1.21%	0.21%	0.09%	0.42%	1.8%	0.95%	-0.34%
FC(F)(F)c1cccc(Nc2nccc(-c3cnn4nc(-c5ccccc5)ccc34)n2)c1	6.85%	5.37%	2.32%	-0.91%	0.74%	2.98%	2.21%	7%	8.48%	-2.66%	4.03%	1.27%	2.38%	-1.25%	-0.07%	1.56%	3.34%	1.31%	2.97%	-0.29%
NC(=O)c1cc(-c2ccncc2)cc(-c2ccccc2)c1N	57.7%	7.22%	21.1%	7.68%	36%	4.68%	8.53%	21.7%	33.8%	6.01%	4.57%	3.8%	3.92%	8.68%	6.54%	5.47%	8.42%	7.6%	6.17%	0.6%
C#Cc1cccc(Nc2ncnc3ccc(OCCCCNCCS(C)(=O)=O)cc23)c1	19.4%	4.21%	0.73%	1.68%	-1.52%	6.37%	29.9%	24.8%	63.8%	2.76%	3.37%	2.69%	6.01%	0.37%	0.98%	1.4%	2.36%	5.79%	3.33%	-4.44%
NC(=O)c1cc(-c2ccc(F)cc2)cc(-c2ccncc2)c1N	8.83%	5.88%	5.99%	3.64%	3.21%	4.35%	4.97%	7.7%	11.7%	1.98%	1.93%	3.18%	3.59%	5.1%	3.07%	1.81%	4.41%	4.84%	2.54%	-4.89%
NS(=O)(=O)c1ccc(N/N=C2\C(=O)Nc3ccc(-c4cnco4)cc32)cc1	7.61%	-2.23%	-3.53%	-2.49%	-0.26%	4.9%	13.6%	5.79%	14.2%	1.03%	0.94%	0.3%	0.19%	-2.98%	2.6%	-0.2%	15.2%	-0.63%	10.1%	-3.55%
Fc1ccc(-c2nc3n(c2-c2ccncc2)CCS3)cc1	7.66%	2.13%	-1.28%	-0.26%	-2.49%	4.16%	1.23%	9.02%	10%	2.18%	2.81%	2.58%	2.75%	-4.07%	1.42%	-0.33%	1.72%	2.38%	0.09%	-6.29%
CCc1ccc(Oc2nccc(-c3c(-c4ccc(F)cc4)ncn3C3CCNCC3)n2)cc1	9.06%	4.55%	4.56%	1.97%	3.15%	1.55%	7.71%	7.62%	11.6%	-1.66%	3.15%	3.41%	3.8%	7.59%	4.77%	9.05%	5.8%	7.97%	5%	7.02%
O=C1Nc2ccc(I)cc2C1=Cc1cc(Br)c(O)c(Br)c1	6.84%	0.93%	5.23%	5.1%	4.33%	3.38%	2.46%	5.63%	10.5%	-1.96%	4.37%	3.93%	4.1%	5.92%	2.51%	8.24%	7.14%	6.43%	5.73%	5.1%
Clc1ccc(CNc2nccc(-c3cnn4ncccc34)n2)cc1	9.79%	2.09%	2%	0.83%	0.64%	-2.69%	2.99%	3.33%	1.08%	3.91%	1.93%	0.01%	1.6%	0.58%	-1.59%	0.2%	1.7%	-0.71%	-0.67%	4.74%
O=C(Nc1n[nH]c2nc(-c3ccc(O)cc3)c(Br)cc12)C1CC1	37.8%	9.61%	5.92%	7.91%	28.8%	2.58%	4.82%	14.9%	22%	3.43%	7.42%	3.04%	3.83%	7.1%	21.4%	7.18%	17.9%	8.23%	12.5%	0.04%
NCc1ccc(-n2c(-c3nonc3N)nc3cnccc32)cc1	8.48%	7.61%	3.86%	2.23%	1.42%	2.39%	2.56%	16.3%	18%	3.01%	5.77%	12.8%	13%	4.07%	6.76%	6.5%	9.9%	9.59%	6.14%	-4.29%
